# The list is not random: actives were taken first. Their share in the collection is about 5%.
# VACV Venus inh: vaccinia inhibition (Venus reporter); Potency, µM (doses to about 36.5 µM), hits mostly inhibitors; 330,000 tested, 0.46% active; Vaccinia virus Venus reporter expression, fluorescence; calls by dose curve; tested in A549 cells; also: nearly all actives have a fitted effect of over 30% in size
# Vaccinia mCherry: vaccinia inhibition (mCherry reporter) | 310,000 tested, 0.63% active | Vaccinia virus mCherry reporter infection, fluorescence | Potency, µM (titrated, usually from 36.5 µM), actives largely listed as inhibitors; calls by dose curve; tested in A549 cells; also: nearly all actives have a fitted effect of over 35% in size
# HCMV inh: blocks human cytomegalovirus replication | AID 1259415 | 410,000 tested, 4.5% active | HFF cells, HCMV-luciferase reporter, 72 h; hits give low values | activity change, negative = inhibition, % at 57.5 µM; in the data active = activity change below about -60%; inconclusive = no clear call, values can overlap the other calls; inactive = above about -39%
#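 Compounds were evaluated in HFFs infected with an HCMV luciferase reporter virus (MOI 1 PFU/cell). Luciferase in lysates collected 72 h post infection served as the replication measure.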
# LmPK inhibitor: LmPK (Leishmania mexicana) enzyme inhibition. Q27686. purified LmPK, Kinase-Glo ATP luminescence, 1 h. Potency, µM (doses to about 57.5 µM), hits mostly inhibitors. 290,000 tested, 0.37% active. AID 1721
# Target sequence (Q27686 whole entry, looked up): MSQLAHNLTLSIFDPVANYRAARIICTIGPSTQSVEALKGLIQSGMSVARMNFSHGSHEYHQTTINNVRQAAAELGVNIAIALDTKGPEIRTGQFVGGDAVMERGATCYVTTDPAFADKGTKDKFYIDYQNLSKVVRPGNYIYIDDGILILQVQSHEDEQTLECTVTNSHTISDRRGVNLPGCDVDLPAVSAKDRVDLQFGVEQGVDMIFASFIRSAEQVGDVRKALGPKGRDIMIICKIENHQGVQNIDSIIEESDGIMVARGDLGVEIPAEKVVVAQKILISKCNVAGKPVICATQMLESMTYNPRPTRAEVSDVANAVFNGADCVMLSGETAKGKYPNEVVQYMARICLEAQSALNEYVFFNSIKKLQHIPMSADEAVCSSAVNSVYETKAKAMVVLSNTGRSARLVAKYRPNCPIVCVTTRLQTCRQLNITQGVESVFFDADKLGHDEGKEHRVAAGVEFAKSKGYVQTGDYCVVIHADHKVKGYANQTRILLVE
#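 In 50 mM imidazole pH 7.2 with 7 mM MgCl2, LmPK (0.1 nM) turned over PEP (0.5 mM) and ADP (0.1 mM) for 1 h at room temperature. Luciferase read-out of ATP.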
# Tb PYK inh: T. brucei pyruvate kinase inhibition; Q57TT1; TbPYK enzyme, Kinase-Glo Plus ATP luminescence, 45 min; Potency, µM (titrated, usually from 76.8 µM), usual class: inhibitors; 410,000 tested, 0.12% active; AID 624173; also: nearly all actives have a fitted effect of over 50% in size
#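 Assay buffer: 50 mM TEA pH 7.2, 100 mM KCl, 10 mM MgCl2, 0.05% BSA, 0.01% Tween-20. Pyruvate kinase from T. brucei plus substrate met compound, then ADP (130 uM final). Luminescence was read post 45 min RT.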
# Numbers stand for hits; i = inactive; ? = inconclusive; nt = not tested or not shown; + = active, no number; [ ] = remark or other dose. Unless noted, calls follow the shape of the dose curve; as a rule, active = well fitted curve in the direction sought with a large enough effect; inconclusive = small, poorly fitted or top-dose-only effect, or another doubt; inactive = no such curve, though single readings can be large; an effect the other way counts as inactive or inconclusive.
SMILES,VACV Venus inh,Vaccinia mCherry,HCMV inh,LmPK inhibitor,Tb PYK inh
CCOC(=O)C1=C(c2ccccc2)Nc2ncnn2C1c1ccc(O)cc1 (stereo unspecified),i,i,i,i,i
COc1ccc(C(=O)N2CCN(Cc3ccc4c(c3)OCO4)CC2)cc1OC,nt,nt,?,i,i
CCN(CC)c1ccc(/C=N/NC(=O)c2ccccn2)cc1,i,i,i,i,i
CC(C)(C)c1cc(C(c2cccnc2)N2CCN(CCO)CC2)cc(C(C)(C)C)c1O (stereo unspecified),i,i,-102,i,?
COc1ccc(C(=O)NCCNC(=O)c2ccccn2)cc1,i,i,i,i,i
COc1ccc2[nH]c(C(=O)N/N=C/c3ccc(OC)c(O)c3)cc2c1,i,11µM,-74,i,i
COc1ccc(-c2cn[nH]c2-c2ccc(O)cc2O)cc1OC,?,i,i,i,i
COc1cc(/C=C/c2cccc[n+]2C)ccc1OCC(=O)Nc1cccc(Cl)c1,i,i,-70,i,i
Cc1cc(=O)oc(C)c1C(=O)Nc1ccc(Cl)cn1,i,i,i,i,i
CC(C)CC1NC(=O)N(CC(=O)Nc2cc([N+](=O)[O-])ccc2F)C1=O (stereo unspecified),i,i,i,nt,i
COc1ccc(Cc2nnc(SCC(=O)N3CCCC3)o2)cc1,nt,nt,i,i,i
c1ccc2sc(-c3ccc4c(c3)OCO4)nc2c1,nt,nt,nt,10µM,?
Cc1ccc(-c2nnc(N3CCOCC3)c3ccccc23)cc1S(=O)(=O)NCC1CCCO1 (stereo unspecified),i,nt,-95,i,i
COc1ccccc1N(CCC#N)C(=O)COC(=O)CCC(=O)c1ccc(F)cc1,nt,nt,i,nt,i
Cc1ccc(OCCCCN2CCCC(C)C2)c([N+](=O)[O-])c1 (stereo unspecified),i,i,i,i,i
O=S(=O)(c1ccc2nc(-c3ccco3)c(-c3ccco3)nc2c1)N1CCOCC1,i,nt,i,i,15.8µM
O=C(NCCc1ccccc1)c1cccc(S(=O)(=O)N2CCCCC2)c1,i,i,i,i,i
CCC(C)NC(=O)CCSc1nc(-c2ccc(OC)cc2)cc(C(F)(F)F)n1 (stereo unspecified),i,i,i,nt,i
CC(C)[C@@H](N)C(=O)NC[C@H]1O[C@@H](n2cnc3c(=O)[nH]c(N)nc32)[C@H](O)[C@@H]1O,i,i,i,nt,i
CC(C)(C)NC(=O)NC(=O)CSc1nncs1,nt,nt,i,i,i
Oc1[nH]c(=S)sc1C=C1N=c2ccccc2=N1,i,i,i,16µM,?
Cc1cc(N2C(=O)C=CC2=O)c([N+](=O)[O-])cc1C,i,i,nt,?,28µM
Cc1ccc(N2CCN(C3C(=O)Nc4ccccc4-n4nnnc43)CC2)cc1 (stereo unspecified),i,i,i,nt,nt
Cc1ccc(NC(=O)C2C3C=CC4(O3)C2C(=O)N(CCN2CCOCC2)C4C(=O)NC2CCCCC2)cc1C (stereo unspecified),i,i,i,i,i
CCCCN1C(=O)C(O)(CC(=O)c2ccco2)c2cc(Br)ccc21 (stereo unspecified),i,i,-75,i,i
SMILES,VACV Venus inh,Vaccinia mCherry,HCMV inh,LmPK inhibitor,Tb PYK inh
S=C(NNc1ccc2ccccc2c1)NC1CCCCC1,i,i,-60.2,i,i
O=C(CN1CCOCC1)N/N=C/c1c(O)ccc2ccccc12,?,?,i,i,i
O=C(/C=C/c1cccc(Cl)c1)c1ccc([N+](=O)[O-])o1,10µM,10µM,-100,nt,i
Cc1ccc(C2=NN(C(=O)CCC(=O)O)C(c3cccs3)C2)cc1 (stereo unspecified),i,i,i,i,i
Nc1nc2n(n1)C(c1ccccc1Cl)CC(c1ccc(F)cc1)N2 (stereo unspecified),i,i,i,i,i
N#CC1=C(N)C(C#N)(C#N)[C@H](c2c(F)cccc2F)[C@H]2CC3(CC=C12)OCCO3,nt,nt,-106.7,i,i
C=C(C(=O)c1ccccc1)C(NC(C)(C)C)c1ccccc1 (stereo unspecified),?,17.8µM,-98.0,nt,i
Cc1ccc(S(=O)(=O)N2CCN(C(=O)NCc3ccc(F)cc3)CC2)c(C)c1,i,i,-71,i,i
COc1cc(CN2CCN(Cc3ccc([N+](=O)[O-])cc3)CC2)c([N+](=O)[O-])cc1OC,nt,nt,-76,i,i
CN(c1ccccc1)S(=O)(=O)c1ccc(NC(=O)c2nc(S(C)(=O)=O)ncc2Cl)cc1,i[7.34 µM],i[7.34 µM],-111,i,i
COc1ccc(C(=O)NCCNC(C)=O)cc1S(=O)(=O)NCc1ccc(Cl)cc1,nt,nt,i,i,nt
O=C(Cc1cccc(C(F)(F)F)c1)N1CCN(CC(=O)N2CCCC2)CC1,nt,nt,i,nt,i
O=C(Nc1ccc2oc(-c3ccncc3)nc2c1)c1ccc([N+](=O)[O-])o1,?,10µM,-102.0,i,i
O=C(CCNS(=O)(=O)c1cccc2nonc12)NC1CCCc2ccccc21 (stereo unspecified),nt,nt,i,i,i
CCn1c(SCC(=O)c2cc(C)n(C)c2C)nnc1-c1ccccc1,i,nt,i,i,i
S=c1[nH]cc(-c2ccccc2)n1-c1ccccc1Cl,i,i,i,?,i
O=C(c1ccc(F)cc1)c1cc2ccc(O)cc2oc1=O,i,i,i,?,?
O=C(CCSc1ccc(Cl)cc1)Nc1cccnc1,i,i,i,i,i
Cc1sc(N/N=C/C=C/c2ccccc2)nc1-c1ccccc1,?,3.55µM,i,i,i
COc1ccc(/C=C2\COc3ccccc3C2=O)c(OC)c1,i,?,i,i,i
CCc1cccc(C)c1NC(=O)CN1CCCN(Cc2ccccc2Cl)S1(=O)=O,i,i,+,nt,i[15.4 µM]
CC(C)CCN1CCN(Cc2cccc3nonc23)CC1CCO (stereo unspecified),nt,nt,i,i,i
COc1ccc(S(=O)(=O)N2CCC[C@H]2C(=O)N2CCC[C@H]2C(=O)NCc2ccccn2)cc1C,i,i,i,nt,i
Oc1ccccc1N=Cc1sc2ccccc2c1Cl,i,?,-76,i,i
O=C(OCC(=O)N1CCOCC1)c1ccccc1OCc1ccc(Cl)cc1,i,i,i,nt,i
O=[N+]([O-])c1ccc(N2N=C(c3ccccc3)CC2c2ccccc2O)cc1 (stereo unspecified),nt,nt,-63,i,nt
CCOc1ccc(N2C(=O)CC(N(CCc3ccc(S(N)(=O)=O)cc3)C(C)=O)C2=O)cc1 (stereo unspecified),i,i,i,i,i
COc1ccc(CN2C(=O)C(n3c(C)ccc3C)c3cc(OC(F)(F)F)ccc32)cc1 (stereo unspecified),nt,nt,-88,nt,nt
CN1C/C(=C/c2ccccc2[N+](=O)[O-])C(=O)/C(=C\c2ccccc2[N+](=O)[O-])C1,i,?,i,nt,i
